Experiment [1] can be described thus: anti-His antibody binders, primary screen, artefact control for SMM control protein annotation, biochemical, small-molecule microarray, 635 nm fluorescence (AID 1128).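 Also: score merges feature fluorescence with signal-to-noise for each printed compound spot.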 The settings on record: anti-His Alexa647 antibody binding, higher = more signal.
Experiment [2] deals with Human papillomavirus type 1a E7 protein (residues 1-88). The experiment is described as follows: HPV1a E7 small-molecule binders, primary screen, biochemical, small-molecule microarray, residues 1-88, 635 nm (AID 1129). The note with it: small-molecule microarray binding, fluorescence 635 nm; higher = more signal.
For experiment [3], the target named is Focal adhesion kinase 1 (Homo sapiens) (UniProt Q05397). Nature of the experiment: small-molecule microarray binders of FAK, primary screen, biochemical, 635/667 nm fluorescence, BSA, DTT (AID 1130).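 Also: composite of spot emission at 667 nm and signal to noise over triplicate slides.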 The settings on record: PTK2 binding, 635 nm fluorescence, higher = more signal.
Focal adhesion kinase 1 (Homo sapiens), sequence (Q05397 whole entry, looked up): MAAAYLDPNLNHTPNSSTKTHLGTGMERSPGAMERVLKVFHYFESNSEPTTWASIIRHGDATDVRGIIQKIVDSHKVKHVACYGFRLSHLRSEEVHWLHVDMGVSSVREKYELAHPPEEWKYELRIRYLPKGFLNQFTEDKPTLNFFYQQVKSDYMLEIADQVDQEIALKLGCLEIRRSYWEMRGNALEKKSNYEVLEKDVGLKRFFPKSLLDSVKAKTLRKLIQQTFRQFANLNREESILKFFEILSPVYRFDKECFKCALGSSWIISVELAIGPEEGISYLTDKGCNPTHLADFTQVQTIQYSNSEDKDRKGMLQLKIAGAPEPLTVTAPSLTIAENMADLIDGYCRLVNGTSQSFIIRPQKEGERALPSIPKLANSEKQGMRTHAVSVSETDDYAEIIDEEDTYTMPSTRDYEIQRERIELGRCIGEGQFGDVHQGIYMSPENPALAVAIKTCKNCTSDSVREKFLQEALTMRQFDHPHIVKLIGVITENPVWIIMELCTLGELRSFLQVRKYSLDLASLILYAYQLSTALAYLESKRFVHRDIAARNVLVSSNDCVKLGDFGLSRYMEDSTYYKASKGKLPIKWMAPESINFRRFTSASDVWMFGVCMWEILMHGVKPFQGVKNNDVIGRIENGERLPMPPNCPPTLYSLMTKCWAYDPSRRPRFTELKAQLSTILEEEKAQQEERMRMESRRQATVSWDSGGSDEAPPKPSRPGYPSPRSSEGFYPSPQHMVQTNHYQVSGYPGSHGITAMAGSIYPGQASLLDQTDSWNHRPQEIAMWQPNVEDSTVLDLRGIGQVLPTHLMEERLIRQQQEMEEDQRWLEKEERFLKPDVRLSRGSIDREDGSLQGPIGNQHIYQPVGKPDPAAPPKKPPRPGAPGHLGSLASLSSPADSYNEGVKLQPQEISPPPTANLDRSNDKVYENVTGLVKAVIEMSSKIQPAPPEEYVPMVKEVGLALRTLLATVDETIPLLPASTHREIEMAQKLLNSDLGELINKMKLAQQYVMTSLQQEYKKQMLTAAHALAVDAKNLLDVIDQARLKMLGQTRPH
Experiment [4] relates to Fibrinogen (Alexa647-labelled). Nature of the experiment: fibrinogen binders on compound microarrays, profiling panel, artefact control for SMM control-protein annotation, biochemical, small-molecule microarray, 635/667 nm fluorescence (AID 1131).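 Also: z-score merges 667 nm fluorescence with per-spot signal-to-noise over triplicate slides.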 The note with it: fibrinogen-A647 binding fluorescence, higher = more signal.
Experiment [5] concerns the target Follistatin (Homo sapiens) (UniProt P19883). Nature of the experiment: follistatin binders on small-molecule microarrays, primary screen, biochemical, small-molecule microarray, 635/667 nm fluorescence (AID 1132). The note with it: FST binding, 635 nm fluorescence, higher = more signal.
In experiment [6] the target is Fibroblast growth factor 2 (Homo sapiens) (UniProt P09038). Nature of the experiment: FGF2 binders on small-molecule microarrays, primary screen, biochemical, small-molecule microarray, 635/667 nm fluorescence (AID 1133). The settings on record: small-molecule microarray binding, FGF2, fluorescence 635/667; higher = more signal.
Fibroblast growth factor 2 (Homo sapiens), sequence (P09038 whole entry, looked up): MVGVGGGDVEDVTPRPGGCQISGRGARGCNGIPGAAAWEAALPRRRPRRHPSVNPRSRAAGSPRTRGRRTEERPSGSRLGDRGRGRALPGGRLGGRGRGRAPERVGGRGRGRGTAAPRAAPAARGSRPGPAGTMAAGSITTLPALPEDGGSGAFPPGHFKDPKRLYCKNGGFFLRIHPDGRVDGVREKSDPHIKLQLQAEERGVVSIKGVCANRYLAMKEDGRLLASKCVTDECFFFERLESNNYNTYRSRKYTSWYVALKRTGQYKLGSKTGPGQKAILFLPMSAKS
Experiment [7] is described as follows: mitochondrial membrane potential change in A549 cells, profiling panel, cell-based, JC-1 fluorescence, basal, 24 h, 100 nL (AID 1138).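 Also: A549 lung adenocarcinoma cells under basal conditions with no added stimulus; test concentration not given here.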 The note with it: higher = more signal.
The subject of experiment [8] is Lefty1. The experiment is described as follows: Lefty1 binders on small-molecule microarrays, primary screen, biochemical, small-molecule microarray, 635/667 nm fluorescence (AID 1139). The note with it: small-molecule microarray binding, fluorescence 635/667; higher = more signal.
The test system of experiment [9] is wheat germ agglutinin (Triticum aestivum), Alexa647-labelled. Nature of the experiment: wheat germ agglutinin binders on compound microarrays, profiling panel, artefact control for SMM control-protein annotation, biochemical, small-molecule microarray, 635/667 nm fluorescence (AID 1140).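 Also: score merges 667 nm feature emission with signal to noise over triplicate slides.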 The note with it: WGA-A647 binding, 635 nm fluorescence, higher = more signal.

Experiment [10] addresses Luciferin 4-monooxygenase (Photinus pyralis) (UniProt P08659). The experiment is described as follows: firefly luciferase enzyme inhibitors, primary screen, biochemical, luminescence, purified enzyme, 2006 set (AID 1141).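 Also: cell-free assay with purified firefly luciferase at 100 ng per well in PBS; test concentration not given here.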 The settings on record: SteadyGlo luminescence, 30 min, higher = more signal, called active from +8 up or from −8 down.
Experiment [11] has as its system Wnt5a (protein binding on small-molecule microarray). The experiment is described as follows: Wnt5a binders on small-molecule microarray, primary screen, biophysical, 635/667 nm fluorescence (AID 1142).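 Also: fluorescence read at 667 nm with signal to noise per printed feature.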 The note with it: 635 nm fluorescence, higher = more signal.
A short description of experiment [12]: cell viability in Huh7 cells, primary screen, cytotoxicity control for HCV replication inhibitor project, CellTiter-Glo luminescence, basal, 48 h (AID 1143).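 Also: Huh7 hepatoma cells carrying a hepatitis C replication reporter with no stimulus; test concentration not given here.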 The settings on record: Huh7 HCV replicon, higher = more signal, called active from +8 up or from −8 down. (In ATP-based viability assays light output follows the ATP content of the culture.)
The nature of experiment [13]: P. aeruginosa biofilm formation inhibitors, primary screen, PAO1 strain, BacTiter-Glo luminescence, LB-PBS (AID 1144). The note with it: 12 h, higher = more signal.
Experiment [14] is described as follows: CREB reporter modulators without forskolin, primary screen, cell-based, PC12, CRE-LacZ reporter, unstimulated (AID 1145). The settings on record: no forskolin, luminescence, 4.5 h, higher = more signal, called active from +8 up or from −8 down.
Experiment [15] in a line: CREB reporter modulators under forskolin, primary screen, cell-based, PC12, CRE-LacZ reporter, forskolin-stimulated (AID 1146).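 Also: PC12 cells with 6xCRE LacZ reporter stimulated by forskolin 10 µM; beta-galactosidase reporter signal reflecting CREB driven transcription.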 The note with it: luminescence, 4.5 h, higher = more signal, called active from +8 up or from −8 down.
The target of experiment [16] is Streptavidin (Streptomyces avidinii) (UniProt P22629). The experiment is described as follows: streptavidin binders on small-molecule microarray, primary screen, artefact control for SMM compound annotation, biophysical, 635/667 nm fluorescence (AID 1147).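 Also: signal reflects streptavidin binding to arrayed compounds as a control protein.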 The settings on record: streptavidin binding, higher = more signal.
Streptavidin (Streptomyces avidinii), sequence (P22629 whole entry, looked up): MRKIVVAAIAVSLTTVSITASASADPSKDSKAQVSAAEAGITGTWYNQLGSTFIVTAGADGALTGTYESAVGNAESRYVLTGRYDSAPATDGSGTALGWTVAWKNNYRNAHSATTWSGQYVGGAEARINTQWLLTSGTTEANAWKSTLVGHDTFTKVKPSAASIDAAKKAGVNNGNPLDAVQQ
Experiment [17] in a line: small-molecule binders of probe aInhba, primary screen, biochemical, small-molecule microarray, 635/667 nm fluorescence (AID 1148).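 Also: score merges 667nm spot fluorescence with signal-to-noise for antibody binding to printed compounds.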 The settings on record: higher = more signal.
The target in experiment [18] is Torsin-1A (Homo sapiens) (UniProt O14656). The experiment is described as follows: torsin A binders from cell lysate, primary screen, small-molecule microarray, wild-type, 635/667 nm (AID 1149). The settings on record: COS7 hTOR1A-WT lysate, 635 nm fluorescence, higher = more signal.
Torsin-1A (Homo sapiens), sequence (O14656 whole entry, looked up): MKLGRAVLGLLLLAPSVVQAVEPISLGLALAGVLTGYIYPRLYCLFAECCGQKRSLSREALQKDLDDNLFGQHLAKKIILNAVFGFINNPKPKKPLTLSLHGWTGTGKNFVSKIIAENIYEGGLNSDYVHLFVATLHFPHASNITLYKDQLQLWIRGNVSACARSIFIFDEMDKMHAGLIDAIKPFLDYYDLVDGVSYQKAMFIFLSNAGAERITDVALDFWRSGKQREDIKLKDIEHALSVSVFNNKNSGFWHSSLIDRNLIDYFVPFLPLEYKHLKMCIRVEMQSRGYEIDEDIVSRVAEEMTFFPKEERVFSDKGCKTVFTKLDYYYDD
Experiment [19] has the same target. Nature of the experiment: small-molecule binders of mutant TOR1A in lysate, primary screen, cell lysate, small-molecule microarray, COS7 lysate, 635/667 nm fluorescence (AID 1150).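 Also: score pools 667 nm emission and signal to noise measuring lysate protein binding.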 The note with it: COS7 hTOR1A mutant lysate, 635 nm fluorescence, higher = more signal.
The test system of experiment [20] is Sonic hedgehog protein (Shh). Nature of the experiment: small-molecule binders of Shh protein, primary screen, biochemical, small-molecule microarray, 635/667 nm fluorescence (AID 1151).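 Also: Shh protein binding to compounds spotted on small-molecule microarray slides; score combines spot fluorescence intensity with signal-to-noise across triplicate slides.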 The settings on record: small-molecule microarray binding, 635 nm fluorescence; higher = more signal.

From PubChem BioAssay come the findings set out here.

Activity calls are given as the source filed them. Unless noted, no rule for the calls is given here.

Luciferin 4-monooxygenase (Photinus pyralis), sequence (P08659 whole entry, looked up): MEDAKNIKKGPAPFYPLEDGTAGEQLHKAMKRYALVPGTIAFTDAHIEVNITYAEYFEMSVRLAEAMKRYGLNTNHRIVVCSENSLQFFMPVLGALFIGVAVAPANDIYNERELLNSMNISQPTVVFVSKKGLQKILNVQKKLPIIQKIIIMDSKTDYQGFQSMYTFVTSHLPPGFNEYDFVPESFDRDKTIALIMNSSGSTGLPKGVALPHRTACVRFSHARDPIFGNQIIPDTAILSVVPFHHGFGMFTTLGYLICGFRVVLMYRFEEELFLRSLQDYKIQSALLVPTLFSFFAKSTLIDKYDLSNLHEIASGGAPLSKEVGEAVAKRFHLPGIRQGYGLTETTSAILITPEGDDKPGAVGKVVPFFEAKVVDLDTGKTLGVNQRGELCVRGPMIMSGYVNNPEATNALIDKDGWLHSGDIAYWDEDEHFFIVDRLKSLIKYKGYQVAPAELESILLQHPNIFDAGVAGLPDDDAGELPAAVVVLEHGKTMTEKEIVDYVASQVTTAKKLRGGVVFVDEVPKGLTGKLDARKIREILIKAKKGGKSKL
Follistatin (Homo sapiens), sequence (P19883 whole entry, looked up): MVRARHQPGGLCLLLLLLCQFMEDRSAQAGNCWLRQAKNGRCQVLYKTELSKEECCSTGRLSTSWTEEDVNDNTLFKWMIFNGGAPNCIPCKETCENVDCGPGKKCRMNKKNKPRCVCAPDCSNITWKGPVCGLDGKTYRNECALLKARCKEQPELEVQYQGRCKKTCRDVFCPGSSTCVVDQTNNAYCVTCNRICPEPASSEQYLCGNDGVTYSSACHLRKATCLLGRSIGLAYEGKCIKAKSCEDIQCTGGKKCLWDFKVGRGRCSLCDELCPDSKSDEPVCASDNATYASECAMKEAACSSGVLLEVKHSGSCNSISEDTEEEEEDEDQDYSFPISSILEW

Take `COc1ccc(O[C@H]2C=C[C@@H](c3ccccc3)O[C@@H]2CON=C2[C@H]3CCn4c(=O)n(-c5ccccc5)c(=O)n4[C@H]3[C@H](O)[C@@H]3O[C@H]23)cc1`: the composite z-score in experiment [1] is -0.444; in experiment [2], 1.05; in experiment [3], 0.0673; in experiment [4], 0.335; in [5], 0.356; in experiment [6], 0.199. The composite z-score was 0.451 in [8]; 0.883 in [9]; 0.185 in [11]; 0.836 in experiment [16]; -0.2 in experiment [17]; 0.0461 in [18]. Moreover, the figures for the composite z-score in experiment [19] and in [20] were 0.066 and 0.536, respectively. The z-score in experiment [7] was -0.336; in experiment [10] it was 0.618 (inactive); in experiment [12] it was -1.53 (inactive); in [13] it was 1.92 (inactive); in experiment [14], 0.834 (inactive); in experiment [15] it was -0.016 (inactive).
For `CO[C@H]1COC(=O)CC=C[C@@H](C)[C@H](NS(=O)(=O)c2ccc(C)cc2)COC(=O)CCC[C@@H]1C`, the composite z-score in experiment [1] is 0.167; in [2], -0.21; in [3] it was 0.193; in experiment [4] it was 0.19; in experiment [5], 0.785; in experiment [6], 0.579. Moreover, the composite z-score in experiment [8] was 0.962; in experiment [9] it was -0.0807; in experiment [11] it was 0.118; in experiment [16] it was 0.439; in [17] it was -0.239; in [18], 0.815. In addition, the values for the composite z-score in experiment [19] and in experiment [20] were 0.819 and 0.417, respectively. Further, the z-score was -1.07 in experiment [7]; 1.03 (inactive) in experiment [10]; -0.279 (inactive) in experiment [12]; -0.365 (inactive) in [13]; -1.13 (inactive) in experiment [14]; -0.198 (inactive) in experiment [15].
Turning to `CC(C)CON=C1C[C@@H](O)[C@@H](O)[C@@H]2[C@@H]3C(=O)N(C[C@@H]4CCCO4)C(=O)[C@@H]3CC[C@@H]12`, the composite z-score was 0.0488 in experiment [1]; -0.0845 in experiment [2]; 0.348 in experiment [3]; 0.222 in experiment [4]; -0.341 in [5]; -0.0796 in experiment [6]. Moreover, the composite z-score is -0.399 in [8]; 0.561 in experiment [9]; 0.0867 in [11]; -0.265 in experiment [16]; -0.0987 in experiment [17]; -0.25 in experiment [18]. Besides, the composite z-score was 0.0844 in [19] and -0.321 in experiment [20]. In addition, the z-score in experiment [7] was 0.221; in [10] it was 0.141 (inactive); in experiment [12], 1.13 (inactive); in experiment [13] it was -0.184 (inactive); in experiment [14], -0.0246 (inactive); in experiment [15], 0.436 (inactive).
For `CON=C1[C@H]2CCn3c(=O)n(-c4ccccc4)c(=O)n3[C@H]2[C@H](O)[C@@H]2O[C@H]12`, the composite z-score in [1] is 1.95; in [2] it was 0.574; in [3], 0.295; in experiment [4] it was 0.148; in experiment [5], 0.743; in experiment [6], 0.986. Further, the composite z-score was 0.695 in [8]; 0.168 in experiment [9]; 0.0275 in experiment [11]; 0.0011 in [16]; -0.268 in experiment [17]; 0.144 in experiment [18]. Moreover, the figures for the composite z-score in [19] and in experiment [20] were 0.606 and 0.435, respectively. Moreover, the z-score was 0.758 in experiment [7]; -2.49 (inactive) in experiment [10]; 0.653 (inactive) in [12]; -0.633 (inactive) in [13]; 1.55 (inactive) in experiment [14]; 0.236 (inactive) in experiment [15].
Regarding `O=C1C[C@@H](O)[C@@H](O)[C@@H]2[C@@H]3C(=O)N(C[C@@H]4CCCO4)C(=O)[C@@H]3CC[C@@H]12`, the composite z-score in experiment [1] was found to be 0.318; in experiment [2] it was 0.476; in [3] it was 0.181; in [4] it was 0.517; in [5], 0.848; in [6], 0.657. The composite z-score was determined as 0.42 in [8]; 0.208 in experiment [9]; 0.191 in [11]; 0.622 in [16]; 0.0956 in experiment [17]; 0.232 in experiment [18]. In addition, the composite z-score in experiment [19] came to 0.206; in [20], 0.678. Besides, the z-score was 0.52 in [7]; -0.658 (inactive) in [10]; 0.149 (inactive) in [12]; -0.213 (inactive) in experiment [13]; 0.246 (inactive) in experiment [14]; 0.287 (inactive) in experiment [15].
